Laboratory results from the supplement of paper PMC6555819.

Key:
Experiment in all cases: PBM binding z-score (relative to random genomic background probes); higher = stronger binding; sequences stand for … in GC…GCGATTGACAGCGTAGAATGAAGG
[1] = test system: FXR:RXRa (NR concentration 270 nM, RXRa partner concentration 90 nM)
Outline: (§1)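 Binding z-scores take random background probes as their reference. They come from custom Agilent 4×180K protein-binding microarrays incubated 1 h with ligand-free nuclear receptor dimers, with antibodies against each partner (one per run) detecting binding. Scanned fluorescence was regression-normalized.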

[2] = test system: LXRa:RXRa (NR concentration 270 nM, RXRa partner concentration 90 nM)
Outline: as §1

[3] = test system: LXRa homodimer (NR concentration 270 nM)
Outline: as §1

[4] = test system: LXRb:RXRa (NR concentration 270 nM, RXRa partner concentration 90 nM)
Outline: as §1

[5] = test system: LXRb homodimer (NR concentration 270 nM)
Outline: as §1

[6] = test system: PPARa:RXRa (NR concentration 270 nM, RXRa partner concentration 90 nM)
Outline: as §1

[7] = test system: PPARg:RXRa (NR concentration 180 nM, RXRa partner concentration 90 nM)
Outline: as §1

[8] = test system: PPARg:RXRa 270nM:90nM, anti-RXR (NR concentration 270 nM, RXRa partner concentration 90 nM)
Outline: as §1

[9] = test system: PPARg:RXRa 30nM:10nM, anti-RXR (NR concentration 30 nM, RXRa partner concentration 10 nM)
Outline: as §1

[10] = test system: PPARg:RXRa 90nM:30nM, anti-RXR (NR concentration 90 nM, RXRa partner concentration 30 nM)
Outline: as §1

[11] = test system: PPARg:RXRa DBDmut IVT, anti-RXR (DBD mutation: RXRa K156A/R161A, NR concentration 270 nM, RXRa partner concentration 90 nM)
Outline: as §1

[12] = test system: PPARg:RXRa IVT, anti-PPARg (NR concentration 270 nM, RXRa partner concentration 90 nM)
Outline: as §1

[13] = test system: PPARg DBDmut:RXRa IVT, anti-PPARg (DBD mutation: PPARg1 K132A/R137A, NR concentration 270 nM, RXRa partner concentration 90 nM)
Outline: as §1

[14] = test system: PPARg DBDmut IVT, anti-PPARg (DBD mutation: PPARg1 K132A/R137A, NR concentration 270 nM)
Outline: as §1

[15] = test system: PPARg homodimer (NR concentration 180 nM)
Outline: as §1

[16] = test system: PXR:RXRa (NR concentration 270 nM, RXRa partner concentration 90 nM)
Outline: as §1

[17] = test system: PXR homodimer (NR concentration 270 nM)
Outline: as §1

[18] = test system: RARa:RXR (NR concentration 270 nM, RXRa partner concentration 90 nM)
Outline: as §1

[19] = test system: RARa homodimer (NR concentration 270 nM)
Outline: as §1

[20] = test system: RARb:RXRa (NR concentration 270 nM, RXRa partner concentration 90 nM)
Outline: as §1

Sequence	PBM binding z-score [1]	PBM binding z-score [2]	PBM binding z-score [3]	PBM binding z-score [4]	PBM binding z-score [5]	PBM binding z-score [6]	PBM binding z-score [7]	PBM binding z-score [8]	PBM binding z-score [9]	PBM binding z-score [10]	PBM binding z-score [11]	PBM binding z-score [12]	PBM binding z-score [13]	PBM binding z-score [14]	PBM binding z-score [15]	PBM binding z-score [16]	PBM binding z-score [17]	PBM binding z-score [18]	PBM binding z-score [19]	PBM binding z-score [20]
CCTTTCGGGTCACGAGGTTATAGCACGACGAGCG	6.94	4.87	0.634	4.2	0.882	6.42	7.34	6.75	2.96	5.52	3.85	5.47	3.53	2.42	2.82	4.93	0.795	6.44	0.862	4.99
CCTCGGAGCACAACAGGAGGTCAGAGCTGCCAGA	0.811	1.54	1.97	1.4	-0.755	1.65	0.0996	0.038	-0.859	-0.308	-0.234	0.244	-0.72	-1.62	1.23	1.56	0.0895	2.01	0.0401	1.74
CTACCCAGGTGAACAAGGTCGTTGATTACTATTC	0.858	0.806	0.13	1.4	-0.485	1.99	0.957	0.672	0.076	0.194	1.84	2.27	0.299	-0.0404	0.541	2.03	0.96	1.61	0.91	1.29
GCTACAGGGTCAGCTAGAGGCCAGAGTATGGAAA	4.62	2.54	-0.26	2.36	-0.67	4.6	2.79	2.91	0.541	1.78	1.26	1.75	-0.627	-0.389	1.43	3.1	-0.36	4	-0.208	4.32
CGTCAAAGTTCAAGGTAACGTAGCAGAAAGCAGC	6.17	5.74	2.69	3.38	0.96	4.55	4.28	5.21	2.09	4.31	0.831	2.13	0.429	0.415	4.56	4.44	3.02	3.64	2.42	5.1
CCTATTTGGTCAAGGTCACACACGCTATAGGTAC	4.34	4.04	2.64	4.09	1.47	4.33	3.07	3.58	1.55	2.5	2.33	3.67	1.27	1.25	3.05	4.1	2.06	4.39	2.51	4.3
CCGACTGGGGCAGAAAGCTTACCATACCATCCGG	-0.854	-0.845	-0.778	-0.743	-0.693	-0.683	0.434	-0.227	-0.693	-0.772	1.49	0.739	-1.01	-2.56	-0.236	-0.856	-0.585	-1.22	-0.188	-0.092
CCTTACGGGTCACGAGGTTATAGCCCGACGAGCG	6.99	4.42	0.302	3.77	-0.0981	6.03	7.34	6.97	3.33	5.71	3.74	5.56	0.959	1.66	3.14	4.59	-0.00848	6.27	0.153	4.74
ACTATTCGTTGACTTAGGGCAACCGATACGACGC	0.425	0.382	0.669	0.263	1.46	0.125	0.87	-0.0902	0.272	0.212	-0.214	0.623	1.11	1.54	0.718	0.152	0.211	0.392	0.76	0.866
ATCTCGAGGTAAAGATAGTTCAGTGAATGCAAAT	0.198	5.34	0.132	1.62	0.118	0.727	0.145	0.25	0.14	0.23	-0.0258	0.54	0.0992	0.266	0.0262	2.22	0.66	0.499	-0.0875	0.896
TCGAGTAGGTTAGGGGCAGTCAGAATGGCGTCGA	0.232	0.211	-0.0968	0.86	-0.416	1.11	0.492	1.58	0.558	1.36	2	1.49	-0.663	-0.988	0.763	0.184	0.227	0.265	-0.345	1.08
CCTTACGGGTCAAGCTTATAGCACGGGTGGTACG	5.81	3.52	-0.087	3.04	0.0884	4.93	4.12	4.65	1.87	3.43	2.26	3.48	0.116	-0.188	1.56	2.77	-0.265	3.81	0.95	4.05
TCATATAGGTAAACAGGTGACAGTCCGTAAGTTA	0.832	0.858	0.306	0.84	-0.213	2.24	2.52	3.35	4.16	3.91	4.87	4.6	1.49	1.05	0.856	0.915	0.237	0.971	0.875	0.779
TGAATGAGGTTATATGATCAGGGAACGTTGCAAA	1.85	1.48	-0.0351	1.25	0.134	2.97	1.44	1.76	1.05	1.45	1.01	1.63	0.22	0.825	0.489	1.04	0.00293	1.77	0.606	1.26
CAAACTAGGTCAAGGTCAAAGTGGGTTTGTGCCA	6.71	5.42	3.68	4.73	1.29	6.04	9.42	7.89	6.5	8.27	8.63	8.56	2.16	1.39	3.95	5.56	2.52	5.18	1.68	5.14
CCTTACGGGTCCAGGTTATAGCACGGGTGGTACG	-0.118	-0.304	-0.277	-0.566	-1.29	-0.292	0.168	-0.847	-0.404	-0.604	-1.08	-0.342	-0.7	-1.74	-0.0235	-0.402	-0.186	-0.536	0.162	0.245
TCTGCTAGGTCAACGATGGGCAGCTAATCTGCTA	3.19	2.29	-0.252	1.2	-0.397	2.94	2.47	3.01	1.85	2.49	4.14	4	1.49	-0.401	0.59	0.836	-1.21	1.73	-1.18	4.19
CCTAGTTGGTCAAGGTCACACTCGCTATAGGTAC	3.95	3.53	2.41	3.43	0.997	3.86	2.85	3.32	1.24	2.41	2.46	3.35	0.792	0.878	3.44	3.95	2.21	4.18	2.57	3.85
GCTTGTAGATCAAGGATAAGAAAGACTAAGCTAA	-0.495	-1.03	-0.557	-0.935	-0.998	-0.619	0.375	0.179	-0.00993	-0.0632	0.345	-0.0525	-0.469	-0.526	-0.571	-0.567	-0.33	-0.653	-1.12	-1.81
CATACAGGGTCAGCTAGGCCCGAGTAGGGACGGC	4.65	3	-0.329	1.95	0.134	4.15	2.95	2.99	0.725	1.72	0.974	2.05	0.221	0.342	1.66	2.1	-0.596	3.11	0.256	4.08
CGAACTAGGTCAAGAACAGTGAATCTCCGCACGC	2.92	1.9	0.155	1.35	0.0467	4.39	6.53	6.17	2.93	5.49	8.01	8.06	0.866	0.438	1.15	0.968	-0.254	1.69	0.13	3.69
CCGAGTAGGTTATGGTGCATTCAGGCAACGGTGA	0.234	0.34	0.363	0.361	0.234	1.52	2.04	3.55	1.15	3.04	3.71	2.67	0.333	-0.183	1.25	-0.0319	0.413	0.311	0.498	0.711
CCTTACGGGTCACTCCAGGTTATAGTATCGGAGT	4.76	7.84	2.33	5.52	0.0567	4.62	3.5	3.93	1.33	2.85	2.7	3.52	0.75	0.31	1.56	4.94	0.228	3.64	0.304	3.8
TTTACAGGGTCAAAGGCCAGAGTACGAATGTCGA	6.76	5.85	2.22	4.87	1.18	6.03	8.6	7.65	6.04	7.79	3.26	5.18	1.93	1.36	1.8	4.41	0.247	6	1.16	4.52
CGAACTAGGTCATCAAGGACAGTGAATACATTGA	3.45	2.23	0.477	1.76	-0.245	4.53	7.15	6.3	3.43	5.6	8.23	8.64	1.85	1.55	1.45	2	1.45	2.13	0.127	3.88
CCTCGGAGGAAAGAAGGTCAGAGCTGTCCGCTTT	0.768	1.38	-0.152	0.92	-0.651	2.01	-0.343	0.98	-0.857	0.12	0.673	0.86	-2.12	-1.68	1.32	1.16	-0.583	1.95	0.0336	2.27
CAAACTAGGTCACAGAGGTCCAAGTCCGTGCGTA	4.06	3.27	0.422	2.32	0.233	5.18	8.72	7.58	5.04	7.32	8.78	9.18	3.75	2.44	2.41	3.43	0.225	3.05	0.32	4.22
AATACAGGGCCACTAGGCCAGAGTAGGTACGAAT	-0.165	-0.349	-0.323	-0.572	-0.877	0.171	1.13	0.532	0.0485	0.00605	1.33	2.42	0.705	0.0878	0.246	-0.239	-0.266	-0.268	0.415	0.772
TCATATGGGTAAAAGGTGAAAGTCGGTGTGGTAA	1.33	1.38	-0.164	1.62	-0.571	4.91	8.23	7.44	7.67	8.21	4.48	4.52	0.558	0.338	1.03	1.61	-0.132	2.3	0.788	1.85
